# Epigenetic derep: regulators of epigenetic silencing causing reporter derepression in mouse cells; murine LDR cells, GFP reporter derepression, 30 h; Potency, µM (highest dose often 53.9 µM), for the others: top-dose GFP activation, usual class: activators; 280,000 tested, 0.2% active; also: % of control where 0% means no effect; nearly all actives have a fitted effect of over 60% in size
#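 GFP-positive cell count by laser-scanning cytometry (objects 20–120 um) after 30 h, 37 C compound exposure of murine LDR cells; reporter is CMV-GFP integrated at a silenced locus, inducible by HDAC or DNMT inhibitors.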
# ClpP mod: qHTS Assay for Activators of ClpP; ATP-dependent Clp protease proteolytic subunit (Bacillus subtilis (strain 168)), P80244; purified B. subtilis ClpP, FRET peptide cleavage, 20 min; Potency, µM (titrated, usually from 57.5 µM), without a hit: at the highest dose activity change, negative = active; 340,000 tested, 1.9% active; active = well fitted falling curve with a large enough effect; inconclusive = small, poorly fitted or top-dose-only effect; inactive = no such curve, though single readings can be large or run the other way; also: the source files actives as falling curves though it sought activators and does not explain the sign; nearly all actives have a fitted effect of over 65% in size
#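 Purified B. subtilis ClpP, 10 microg/mL final in Tris/HCl pH8 with KCl, BSA, glycerol and Tween-20, cleaved an Abz/nitrotyrosine-quenched decapeptide. Fluorescence (ex 320, em 430) was read at 0 and 20 min at room temperature. Delta was normalized to 5.8 microM ADEP and DMSO/no-enzyme controls.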
# RORg inh: inhibitors of mouse ROR gamma transcriptional activity; Drosophila S2 Gal4-RORgamma UAS-luciferase reporter, 20 h; Potency, µM (titrated, usually from 53.6 µM), for inactives: top-dose activity change, negative = inhibition, usual class: inhibitors; 310,000 tested, 5.4% active; AID 2551; also: % is scaled to controls: 0 for no effect and ±100 for the full control effect; nearly all actives have a fitted effect of over 60% in size
# Target sequence (P51450 whole entry, looked up, the tested form may be a part): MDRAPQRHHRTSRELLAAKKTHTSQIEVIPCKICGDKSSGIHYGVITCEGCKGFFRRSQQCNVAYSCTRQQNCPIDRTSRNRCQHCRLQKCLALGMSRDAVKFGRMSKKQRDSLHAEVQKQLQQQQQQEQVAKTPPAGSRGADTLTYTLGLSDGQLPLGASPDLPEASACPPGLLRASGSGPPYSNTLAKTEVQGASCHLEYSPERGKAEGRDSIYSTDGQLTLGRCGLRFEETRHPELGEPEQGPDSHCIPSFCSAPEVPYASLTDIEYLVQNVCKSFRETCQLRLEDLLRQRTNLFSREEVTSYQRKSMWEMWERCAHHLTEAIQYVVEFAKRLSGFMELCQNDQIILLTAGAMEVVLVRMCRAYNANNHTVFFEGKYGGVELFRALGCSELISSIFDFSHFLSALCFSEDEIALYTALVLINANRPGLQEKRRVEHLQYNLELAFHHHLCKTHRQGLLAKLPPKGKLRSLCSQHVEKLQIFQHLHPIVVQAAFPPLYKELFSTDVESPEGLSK
#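 Luciferase reporter read in Schneider cells carrying Gal4-RORγ (mouse) and UAS-Photinus luciferase; cells given compound 1 h before 700 uM copper sulfate induction, then incubated 20 h at ambient temperature.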
# PINK1 expr mod: modulators of PINK1 expression | PINK1 immunofluorescence, high-content cytometry, 24 h | 410,000 tested, 0.2% active | Potency, µM (series often up to 76.6 µM), for inactives: at the highest dose activation (PINK1 increase), usual class: activators | AID 624263; active = well fitted activation curve with a large enough effect; inconclusive = small, poorly fitted or top-dose-only effect; cell line not stated here; also: % of control where 0% means no effect; nearly all actives have a fitted effect of over 65% in size
#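 Cells are seeded, rested 12 hours, then given compound at five concentrations or DMSO for 24 hours. After fixation, blocking and antibody staining, PINK1 amount and mitochondrial localization are scored; CCCP serves as control.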
# Sfp PPTase inh: inhibitors of Bacillus subtilis Sfp phosphopantetheinyl transferase; Q9F4F7; Biochemical Sfp PPTase activity, qHTS; Potency, µM, inactives show largest response in the series, negative = inhibition, usual class: inhibitors; 310,000 tested, 3.5% active; AID 1490;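 also: the enzyme is Sfp with the accession as filed and its product quenches rhodamine fluorescence; 0% = enzyme reaction without inhibitor and -100% = no enzyme wells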
#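 Compounds were incubated with enzyme (final 15 nM) for 15 min at room temperature before substrate addition started the reaction. Fluorescence at 525 nm excitation, 598 nm emission was recorded immediately and after 30 minutes.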
# Gal4-VP16 FLuc: inhibits Gal4-VP16 luciferase reporter, ROR gamma counter-screen. Drosophila S2 Gal4-VP16 UAS-luciferase, luminescence, 20 h. Potency, µM (doses to about 53.6 µM), without a hit: at the top dose activity, negative = inhibition, most hits filed as inhibitors. 310,000 tested, 3.5% active;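 also: Gal4-VP16 expression switched on by copper sulfate through the metallothionein promoter; % is scaled to controls: 0 for no effect and ±100 for the full control effect; nearly all actives have a fitted effect of over 50% in size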
# Starred values were filed as active, the others as inactive; ? = inconclusive; · = no result given; ! = a repeat was not active; [ ] = another dose, or the depositor's remark. Rows were chosen to be rich in hits. Some 8.1% of all compounds tested hit in one or more screens of this group. Unless noted, calls follow the shape of the dose curve; as a rule, active = well fitted curve in the direction sought with a large enough effect; inconclusive = small, poorly fitted or top-dose-only effect, or another doubt; inactive = no such curve, though single readings can be large; an effect the other way counts as inactive or inconclusive. Potency is read from the fitted curve at half-maximal effect.
SMILES,Epigenetic derep,ClpP mod,RORg inh,PINK1 expr mod,Sfp PPTase inh,Gal4-VP16 FLuc
O=C(/C=C/c1cccs1)Nc1scc(-c2ccccc2)c1C(=O)O,0%,·,10µM*,1%,32µM*,13µM*
COc1ccc2c(c1)CC(NC(=O)Nc1ccc(Br)c(C)c1)CO2 (centres undefined),9%,0%,·,1%,·,·
Cc1cccc(NC(=S)N/N=C/c2ccc([N+](=O)[O-])s2)c1,11%,0%,1.3µM*,2%,6%,3.2µM*
COc1cc(/C=C2/C(=N)N3C(c4ccccc4)=CSC3=NC2=O)ccc1OCC(=O)O,4%,2%,20%,1%,8%,-10%
Cc1nn(C(=O)COc2ccccc2Br)c(C)c1Sc1ccccc1,-2%,1%,·,1%,·,·
Cc1ccc(C(=O)NC2CCCc3c2cnn3-c2ccc(F)cc2F)cn1 (centres undefined),·,·,?,·,16%,2.8µM*
Cc1cc(C)cc(-n2ccnc2SCC(=O)Nc2nnc(C)s2)c1,1%,0%,·,3%,·,·
CC(C)(C)c1ccc2c(c1)OC(C(=O)N/N=C\c1ccc(-c3cccc(C(=O)O)c3)o1)CO2 (centres undefined),-1%,·,27%,0%,50µM*,-3%
CC(C)NC(=O)/C(=C/c1ccco1)c1ccccc1,1%,-3%,10%,2%,-46%,-2%
COCCCNC(=S)Nc1ccc(N2CCCCC2)cc1,0%,1%,18µM*,-1%,-11%,?
OC(CNCc1ccco1)Cn1c2ccc(Br)cc2c2cc(Br)ccc21 (centres undefined),0%,-3%,-13%,·,20µM*,?
Cc1cccc(NC(=S)NNC(=O)c2cccc([N+](=O)[O-])c2)c1,1%,·,-32%,1%,0%,-13%
CNC(=O)COC(=O)c1cc2c(C)nn(-c3ccc(F)cc3)c2s1,0%,35µM*,24%,3%[38.3 µM],12%,0%
Clc1ccc(-c2cnc3n2CCCCC3)cc1,1%,·,5.6µM*,-1%,14%,?
Fc1cccc(-c2cc3nc4c(c(N5CCC6(CC5)OCCO6)n3n2)CCCC4)c1,0%,28µM*,5%,·,?,13%
Cc1cc(OC(C)C(=O)Nc2cccc(-c3nc4ccccc4o3)c2)cc(C)c1Cl (centres undefined),?,?,·,3%,·,·
CCOc1ccc(C(=O)Nc2ccccc2NC(C)=O)cc1OCC,?,·,-15%,-1%,-2%,-14%
CC1(C)CC(Nc2ccc(Nc3ccccc3)cc2)CC(C)(C)N1,0%,0%,?,1%,20µM*,?
Cc1ccc(CNC(=O)Nc2cc(C(=O)NCc3cccc(F)c3)ccc2N2CCCC2)cc1,0%,-5%,·,4%,·,·
COc1cc(OC)cc(C2=Nn3c(nnc3-c3ccccc3O)SC2)c1,·,·,-2%,·,3%,?
O=C(/C=C/c1ccc([N+](=O)[O-])cc1)NCc1cccnc1,-1%,2%,19%,0%,-34%,20%
Cc1ccc(C)c2[nH]c(=O)c(C(c3nnnn3Cc3ccco3)N3CCc4ccccc4C3)cc12 (centres undefined),-1%,-13%,-32%,3%,20µM*,-24%
COCCN(C(=S)Nc1cc(C)cc(C)c1)C(C)c1cccs1 (centres undefined),-1%,-1%,10µM*,2%,5%,22µM*
O=C(CCS(=O)(=O)c1ccc(F)cc1)Nc1nnc(-c2cccs2)o1,·,?,·,-3%,·,·
CCCCOC(=O)c1ccc(NC(=O)c2nn(C)cc2Br)cc1,-2%,-11%,37%,-1%,5%,3.5µM*
CCNC(=S)Nc1ccc(N2CCCCC2)cc1,3%,2%,13µM*,0%,-18%,-68%
Cc1cc(NN)nc2ccc(Cl)cc12,-1%,·,-29%,-3%,11µM*,0%
COc1ccc(C(=O)NC(=S)Nc2ccc3c(c2)Cc2ccccc2-3)cc1,0%,-1%,-21%,18%,45µM*,-19%

# Screening results deposited in PubChem by National Center for Advancing Translational Sciences (NCATS).
